According to the supplement of paper PMC12494721:
Where a name gives a salt, the structure may show the parent alone.

Legend:
Conditions in all cases: incubation time: 27 h, anaerobic, 37 °C;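 for the amine columns active = adjusted P below 0.05 in both replicates with a change the same way and a mean fold change under 0.8 or over 1.25; inactive = the rest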
[1] = system: Clostridium sporogenes DSM 1664; experiment: growth (OD595) fold change vs plate DMSO controls (fold change (ratio)); higher = more growth
In short: (§1)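 Shaken 96-well cultures in mGAM, grown anaerobically for 27 h at 37 °C, were read at 595 nm. OD came from blank-subtracted readings, corrected for background with 20 µM compound solutions in water and scaled by a calibration factor of 5. Growth is the fold change versus the plate's median DMSO control. Values average 2 biological replicates, and any fold change above 1.5 is NA.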

Escherichia coli IAI1 [2] = experiment: as above
In short: as §1

[3] = system: Klebsiella aerogenes DSM 30053; experiment: as above
In short: as §1

[4] = system: Ruminococcus gnavus DSM 108212; experiment: as above
In short: as §1

[5] = system: Klebsiella aerogenes DSM 30053; experiment: fold change of Histamine concentration vs plate DMSO controls (fold change (ratio)); higher = more amine produced, active = hit call of the paper (significant change in both replicates, either direction)
In short: (§2)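 Each value is the fold change relative to DMSO-only wells on the same plate. Four gut bacterial strains were grown anaerobically in mGAM at 37 °C for 27 h in 80 µL wells, starting at OD 0.1 before a 1:1 dilution, with compounds at 20 µM final (sweeteners 50 µM). Whole cultures were extracted with cold acetonitrile/methanol containing 0.1% formic acid, centrifuged, and amines were quantified by LC–triple-quadrupole MS (dynamic MRM) against external calibration curves with within-batch drift correction. Values are means of 2 biological replicates.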

[6] = system: Clostridium sporogenes DSM 1664; experiment: fold change of Tryptamine concentration vs plate DMSO controls (fold change (ratio)); higher = more amine produced, active = hit call of the paper (significant change in both replicates, either direction)
In short: as §2

[7] = system: Ruminococcus gnavus DSM 108212; experiment: as above
In short: as §2

Escherichia coli IAI1 [8] = experiment: fold change of Putrescine concentration vs plate DMSO controls (fold change (ratio)); higher = more amine produced, active = hit call of the paper (significant change in both replicates, either direction)
In short: as §2

[9] = system: Klebsiella aerogenes DSM 30053; experiment: as above
In short: as §2

Escherichia coli IAI1 [10] = experiment: fold change of Cadaverine concentration vs plate DMSO controls (fold change (ratio)); higher = more amine produced, active = hit call of the paper (significant change in both replicates, either direction)
In short: as §2

[11] = system: Klebsiella aerogenes DSM 30053; experiment: as above
In short: as §2

[12] = system: Ruminococcus gnavus DSM 108212; experiment: fold change of 2-Phenylethylamine concentration vs plate DMSO controls (fold change (ratio)); higher = more amine produced, active = hit call of the paper (significant change in both replicates, either direction)
In short: as §2

Structure (SMILES)	growth [1]	growth (Escherichia coli IAI1 [2])	growth [3]	growth [4]	fold change of Histamine concentration [5]	fold change of Tryptamine concentration [6]	fold change of Tryptamine concentration [7]	fold change of Putrescine concentration (Escherichia coli IAI1 [8])	fold change of Putrescine concentration [9]	fold change of Cadaverine concentration (Escherichia coli IAI1 [10])	fold change of Cadaverine concentration [11]	fold change of 2-Phenylethylamine concentration [12]
CN1CCC[C@@H]1CCO[C@](C)(c1ccccc1)c1ccc(Cl)cc1 [Clemastine fumarate] (20 µM)	1.2	1.02	1.09	0.749	0.843 (inactive)	1 (inactive)	0.851 (inactive)	1.06 (inactive)	0.975 (inactive)	1.12 (inactive)	1.03 (inactive)	0.886 (inactive)
COc1cc(C)c(/C=C/C(C)=C/C=C/C(C)=C/C(=O)O)c(C)c1C [Acitretin] (20 µM)	0.986	1.1	1.02	1.09	0.97 (inactive)	0.967 (inactive)	0.962 (inactive)	1.18 (inactive)	0.996 (inactive)	0.971 (inactive)	1.01 (inactive)	0.99 (inactive)
COc1cc2nc(N(C)CCCNC(=O)C3CCCO3)nc(N)c2cc1OC (stereo not given) [Alfuzosin hydrochloride] (20 µM)	0.976	1.01	1.01	1.31	0.953 (inactive)	1 (inactive)	1.04 (inactive)	0.976 (inactive)	0.99 (inactive)	1.01 (inactive)	1.04 (inactive)	1.04 (inactive)
C=C(NC(=O)C(=C)NC(=O)c1csc(C2=N[C@@H]3c4csc(n4)[C@H]4NC(=O)c5csc(n5)[C@H]([C@](C)(O)[C@@H](C)O)NC(=O)[C@H]5CSC(=N5)/C(=C/C)NC(=O)[C@H]([C@@H](C)O)NC(=O)c5csc(n5)[C@]3(CC2)NC(=O)[C@H](C)NC(=O)C(=C)NC(=O)[C@H](C)NC(=O)[C@H]([C@@H](C)CC)N[C@@H]2C=Cc3c([C@H](C)O)cc(nc3[C@H]2O)C(=O)O[C@@H]4C)n1)C(N)=O [Thiostrepton] (20 µM)	0.00647	1.05	1.14	0.164	0.968 (inactive)	0.033 (active)	0.0887 (active)	1.03 (inactive)	1.03 (inactive)	1.02 (inactive)	1.02 (inactive)	0.084 (active)
Cc1cc(-n2c(=O)[nH]c(=O)n(C)c2=O)ccc1Oc1ccc(SC(F)(F)F)cc1 [Toltrazuril] (20 µM)	1.1	0.997	1.05	1.09	0.976 (inactive)	0.941 (inactive)	0.792 (inactive)	1.01 (inactive)	1 (inactive)	1.08 (inactive)	1.01 (inactive)	0.81 (inactive)
O=C1CC[C@@H](C(=O)N2CSC[C@H]2C(=O)O)N1 [Pidotimod] (20 µM)	1.31	0.987	1.02	1.09	0.983 (inactive)	0.982 (inactive)	1.02 (inactive)	0.979 (inactive)	0.992 (inactive)	1.01 (inactive)	0.999 (inactive)	1.04 (inactive)
c1ccc2c(c1)Cc1ccccc1-2 [Fluorene] (20 µM)	1	1.04	1.07	1.09	0.932 (inactive)	0.97 (inactive)	1 (inactive)	1.05 (inactive)	1.02 (inactive)	0.914 (inactive)	1.02 (inactive)	0.967 (inactive)
CN(C)/N=N/c1[nH]cnc1C(N)=O [Dacarbazine] (20 µM)	0.822	1	1.06	1.02	0.954 (inactive)	1 (inactive)	1.01 (inactive)	0.984 (inactive)	1.01 (inactive)	0.993 (inactive)	1.02 (inactive)	1.05 (inactive)
Cc1cc(C(=O)NNCc2ccccc2)no1 [Isocarboxazid] (20 µM)	1.17	1.04	1.18	0.995	0.915 (inactive)	1.09 (inactive)	1.07 (inactive)	1.05 (inactive)	0.987 (inactive)	0.983 (inactive)	1.02 (inactive)	1.09 (inactive)
Cc1ncc([N+](=O)[O-])n1CC(C)O (stereo not given) [Secnidazole] (20 µM)	0	1.07	1.02	0.0442	0.824 (inactive)	0.0346 (active)	0.041 (active)	0.978 (inactive)	1.03 (inactive)	0.987 (inactive)	1.02 (inactive)	0.0431 (active)
O=C(NCc1ncc(C(F)(F)F)cc1Cl)c1c(Cl)cccc1Cl (20 µM)	1	0.98	1	1.03	1.01 (inactive)	0.989 (inactive)	1.01 (inactive)	1.01 (inactive)	1.02 (inactive)	1.01 (inactive)	1.01 (inactive)	0.956 (inactive)
CCOC(=O)C1=C[C@@H](OC(CC)CC)[C@H](NC(C)=O)[C@@H](N)C1 [Oseltamivir phosphate] (20 µM)	0.866	0.987	1.01	1.01	1.03 (inactive)	1.05 (inactive)	1.03 (inactive)	1.02 (inactive)	1 (inactive)	1.03 (inactive)	1 (inactive)	1.05 (inactive)
COc1cccc(N(C)C(=S)Oc2ccc3c(c2)CCCC3)n1 [Liranaftate] (20 µM)	1.1	0.972	0.969	0.941	1 (inactive)	0.974 (inactive)	1.31 (active)	0.998 (inactive)	1.06 (inactive)	1.01 (inactive)	1.07 (inactive)	1.69 (active)
CC(=O)SCC(Cc1ccccc1)C(=O)NCC(=O)OCc1ccccc1 (stereo not given) [Racecadotril] (20 µM)	1.06	1	0.986	0.929	0.978 (inactive)	0.941 (inactive)	1.01 (inactive)	0.991 (inactive)	0.991 (inactive)	0.985 (inactive)	0.999 (inactive)	0.954 (inactive)
Nc1nc(=S)c2ncn([C@@H]3O[C@H](CO)[C@@H](O)[C@H]3O)c2[nH]1 [Thioguanosine] (20 µM)	0.927	0.951	1.03	0.773	0.953 (inactive)	0.981 (inactive)	0.955 (inactive)	0.479 (inactive)	1.01 (inactive)	0.903 (inactive)	1.03 (inactive)	0.925 (inactive)
CC(C)(C)C(O)/C=C/c1ccc2c(c1)OCO2 (stereo not given) [Stiripentol] (20 µM)	1.04	1.03	1	0.89	1.03 (inactive)	0.927 (inactive)	1.04 (inactive)	1.01 (inactive)	1.01 (inactive)	1.03 (inactive)	0.985 (inactive)	0.981 (inactive)
CC(=O)OCC(=O)[C@@]1(OC(C)=O)[C@@H](C)C[C@H]2[C@@H]3C[C@H](F)C4=CC(=O)C=C[C@]4(C)[C@@]3(F)[C@@H](O)C[C@@]21C [Diflorasone Diacetate] (20 µM)	1.05	0.996	0.978	0.993	1.03 (inactive)	1.03 (inactive)	1.01 (inactive)	0.969 (inactive)	1.01 (inactive)	1.02 (inactive)	0.989 (inactive)	0.978 (inactive)
COc1ccc(CC(C)NCC(O)c2ccc(O)c(NC=O)c2)cc1 (stereo not given) [Formoterol fumarate] (20 µM)	1.13	1.21	1.11	1.3	0.864 (inactive)	1.03 (inactive)	1.1 (inactive)	1.03 (inactive)	0.951 (inactive)	0.91 (inactive)	1.09 (inactive)	1.11 (inactive)
c1ccc2c(c1)-c1cccc3c1c-2cc1ccccc13 [Benzo[b]fluoranthene] (20 µM)	1.08	0.997	1.04	1	0.993 (inactive)	1.03 (inactive)	1.02 (inactive)	1 (inactive)	1.02 (inactive)	1.03 (inactive)	1.01 (inactive)	1.04 (inactive)
CCCCC(CC)CN1C(=O)[C@@H]2[C@H](C1=O)[C@@H]1C=C[C@H]2C1 (mixture of isomers) (20 µM)	1.03	1.02	1.06	1.02	0.925 (inactive)	0.978 (inactive)	1.05 (inactive)	0.993 (inactive)	0.987 (inactive)	1.02 (inactive)	1 (inactive)	1.06 (inactive)
COc1ccccc1N1CCN(CC(O)COc2cccc3ccccc23)CC1 (stereo not given) [Naftopidil dihydrochloride] (20 µM)	1.11	0.99	1.17	0.961	0.884 (inactive)	1.02 (inactive)	0.888 (inactive)	0.981 (inactive)	1.01 (inactive)	1.06 (inactive)	1.02 (inactive)	0.963 (inactive)
Cc1cccc(C)c1NC(=O)CC12CCCN1CCC2 [Pilsicainide Hydrochloride] (20 µM)	0.937	1.04	1.01	1.04	0.986 (inactive)	0.995 (inactive)	1.05 (inactive)	1.05 (inactive)	0.984 (inactive)	1.03 (inactive)	0.98 (inactive)	1.06 (inactive)
N[C@@H](CSCCCO)C(=O)O [Fudosteine] (20 µM)	0.96	1.05	1.01	1.14	0.977 (inactive)	0.939 (inactive)	1 (inactive)	1.05 (inactive)	1.02 (inactive)	0.981 (inactive)	1.01 (inactive)	1.03 (inactive)
COc1ccc2[nH]cc(CCNC(C)=O)c2c1 [Melatonin] (20 µM)	0.916	0.932	1.06	0.789	0.94 (inactive)	1.03 (inactive)	1.01 (inactive)	0.98 (inactive)	0.999 (inactive)	0.999 (inactive)	1 (inactive)	0.98 (inactive)
CN1CCN(c2c(F)cc3c(=O)c(C(=O)O)cn4c3c2OCN4C)CC1 [Marbofloxacin] (20 µM)	0.0155	0.0185	0.139	1.36	0.107 (active)	0.0554 (active)	0.992 (inactive)	0.616 (active)	0.607 (active)	0.231 (active)	0.932 (inactive)	1.04 (inactive)
